High-throughput results as filed in PubChem.
Dicer processing: inhibitors of Dicer pre-microRNA processing, primary screen, biochemical, cat-ELCCA, chemiluminescence; Endoribonuclease Dicer (Homo sapiens), Q9UPY3; cat-ELCCA pre-miR-21 Dicer processing; active compounds read high; z-score at 25 µM; 47,000 tested, 6% active; in the data active = z-score above about 3, passing the limit was not always enough;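 also: plate controls were vehicle for no effect and no enzyme for full effect; higher signal means more uncleaved substrate so more Dicer inhibition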
Target sequence (Q9UPY3 whole entry, looked up): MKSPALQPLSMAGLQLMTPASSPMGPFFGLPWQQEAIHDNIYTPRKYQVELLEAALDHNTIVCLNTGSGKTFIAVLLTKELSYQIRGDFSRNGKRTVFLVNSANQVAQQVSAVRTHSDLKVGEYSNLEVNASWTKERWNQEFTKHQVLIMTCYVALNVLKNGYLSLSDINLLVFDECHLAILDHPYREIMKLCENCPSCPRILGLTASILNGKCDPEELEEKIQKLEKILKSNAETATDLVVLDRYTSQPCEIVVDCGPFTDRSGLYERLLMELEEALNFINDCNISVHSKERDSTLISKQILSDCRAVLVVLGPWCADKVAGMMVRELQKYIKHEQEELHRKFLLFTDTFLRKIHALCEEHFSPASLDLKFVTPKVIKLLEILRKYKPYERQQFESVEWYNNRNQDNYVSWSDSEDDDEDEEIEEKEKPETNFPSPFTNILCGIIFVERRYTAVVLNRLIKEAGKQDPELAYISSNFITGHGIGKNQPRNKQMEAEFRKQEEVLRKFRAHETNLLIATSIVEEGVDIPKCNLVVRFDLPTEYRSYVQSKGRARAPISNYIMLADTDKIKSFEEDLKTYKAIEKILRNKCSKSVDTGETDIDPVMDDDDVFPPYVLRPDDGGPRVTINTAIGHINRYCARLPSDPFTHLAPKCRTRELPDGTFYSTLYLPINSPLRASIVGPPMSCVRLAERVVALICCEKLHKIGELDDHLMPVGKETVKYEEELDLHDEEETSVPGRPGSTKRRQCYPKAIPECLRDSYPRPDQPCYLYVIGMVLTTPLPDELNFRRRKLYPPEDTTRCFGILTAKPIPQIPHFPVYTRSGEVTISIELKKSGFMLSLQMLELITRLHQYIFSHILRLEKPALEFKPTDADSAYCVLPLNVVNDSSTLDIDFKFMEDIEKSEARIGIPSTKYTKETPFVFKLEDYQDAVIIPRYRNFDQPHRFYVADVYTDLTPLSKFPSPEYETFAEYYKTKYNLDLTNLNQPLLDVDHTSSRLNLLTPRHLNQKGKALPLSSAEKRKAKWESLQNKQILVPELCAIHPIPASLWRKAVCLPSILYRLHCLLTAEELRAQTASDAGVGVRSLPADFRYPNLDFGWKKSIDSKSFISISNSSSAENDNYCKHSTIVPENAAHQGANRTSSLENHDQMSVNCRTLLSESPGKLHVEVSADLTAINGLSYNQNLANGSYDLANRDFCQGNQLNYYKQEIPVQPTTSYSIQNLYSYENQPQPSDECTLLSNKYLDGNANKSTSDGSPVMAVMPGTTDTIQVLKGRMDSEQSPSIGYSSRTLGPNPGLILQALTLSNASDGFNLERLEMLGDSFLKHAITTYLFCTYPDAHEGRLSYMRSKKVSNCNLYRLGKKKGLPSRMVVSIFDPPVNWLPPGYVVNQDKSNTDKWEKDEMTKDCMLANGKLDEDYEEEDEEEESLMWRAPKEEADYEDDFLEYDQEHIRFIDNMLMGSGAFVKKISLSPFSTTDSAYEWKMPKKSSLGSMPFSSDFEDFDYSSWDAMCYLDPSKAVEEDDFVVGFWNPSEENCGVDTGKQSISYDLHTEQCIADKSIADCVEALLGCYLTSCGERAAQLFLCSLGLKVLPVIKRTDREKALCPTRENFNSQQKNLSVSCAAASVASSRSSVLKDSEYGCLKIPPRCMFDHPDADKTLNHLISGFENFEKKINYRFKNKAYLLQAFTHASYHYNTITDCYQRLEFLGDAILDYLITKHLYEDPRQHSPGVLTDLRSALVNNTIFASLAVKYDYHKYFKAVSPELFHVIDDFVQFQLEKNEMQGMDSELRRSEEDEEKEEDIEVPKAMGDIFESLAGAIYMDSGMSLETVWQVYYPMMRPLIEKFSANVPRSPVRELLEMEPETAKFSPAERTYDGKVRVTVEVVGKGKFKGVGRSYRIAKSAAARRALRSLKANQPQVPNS
* marks the source's active call; other numbers are inactive results. Only a selection was taken, and hits are over-represented in it overall.

SMILES	Dicer processing
COc1cc(C2c3c(oc4ccccc4c3=O)C(=O)N2c2ccccn2)ccc1OCc1ccccc1 (stereo unspecified)	-0.4
COc1cc(C2N(C)c3ccccc3N2C)ccc1O	0.55
CC(C)(C)c1ccccc1NC(=O)Nc1nc(-c2ccc(F)c(F)c2)cs1	3.7*
CCOc1ccc2nc(NC(=O)Nc3ccc(F)cc3)sc2c1	-1.3
Cn1c(=O)c2c3nc4ccc(F)cc4cc3c(=O)n(-c3ccccc3)c2n(C)c1=O	0.52
C=C1SC(=Nc2cccc(OC)c2)N(C(=O)C(c2ccccc2)C2CCCC2)C1(C)C (stereo unspecified)	-2.5
O=C(NC(=O)c1ccc(F)c(Cl)c1)Nc1ccc(F)cc1F	-1.3
CSc1nc2c(Cl)cccc2c2c1c(=O)n(Cc1ccc(Cl)cc1)n2C	0.65
CCOC(=O)N1CCC(NC(=O)c2nccnc2C(=O)Nc2ccc(C)cc2)CC1	-1.1
COc1ccccc1C1CCN(S(=O)(=O)c2ccc(Br)cc2OC)CC1	0.07
O=C(Nc1cccc(-c2nc3ncccc3o2)c1)c1ccc([N+](=O)[O-])o1	-0.2
Cc1ccc(S(=O)(=O)Nc2sc3c(c2C(N)=O)CCCC3)cc1	2.1
CN(C)CCN1C(=O)C(=O)c2ccccc21	-1.5
Cc1ccc(-c2nc(NC(=O)Nc3ccc(OCc4ccccc4)cc3)sc2C)cc1Cl	0.78
CC1=CC(C)(C)Nc2ccc(OC(=O)c3ccc(Cl)cc3)cc21	4.6
COc1ccc(C2CC(=O)Nc3nc(N)[nH]c(=O)c32)c(OC)c1 (stereo unspecified)	-0.94
COc1ccc2c(c1)c(=O)oc1cc3occ(-c4ccc(C)cc4)c3cc12	-1
O=c1oc(-c2cccs2)nc2ccccc12	-0.19
Cc1nc2ccc(C(F)(F)F)cc2nc1C	3.5*
CC1(C)Cc2cc3c(cc2C(SCc2ccccc2)=N1)OCCO3	-0.25
CC(=O)O/N=C(\N)c1ccc(F)cc1F	-0.17
Cn1nc(C(C)(C)C)cc1NC(=O)Nc1ccc(F)cc1	2.2
N#CCCn1nc(Nc2ccccc2)n(-c2ccccc2)c1=S	1.3
C=CCN1C(=O)C(O)(CC(=O)c2cccc(OC)c2)c2cc(Br)ccc21 (stereo unspecified)	0.08
CCn1nc(C)cc1-c1n[nH]c(=S)o1	0.96
SMILES	Dicer processing
CCN1C(=O)C2(/C(=C(/O)c3ccc(C)cc3)C(=O)C(=O)N2CCCN(C)C)c2ccccc21 (stereo unspecified)	0.44
C=CCN1C(=O)C2(/C(=C(/O)c3ccc(OC)cc3)C(=O)C(=O)N2CCCOC)c2ccccc21 (stereo unspecified)	3.2*
CC(C)N(Cc1ccccc1)C(=O)c1ccccc1C(=O)O	-1.1
COC(=O)c1sccc1-c1ccc(C2C3=C(CCCC3=O)NC3=C2C(=O)CCC3)o1	0.31
CC1(C)Cc2c(sc(NC(=O)C(c3ccccc3)c3ccccc3)c2C#N)CO1	4.5*
Cc1ccc(-n2cccc2C(=O)C(F)(F)F)c([N+](=O)[O-])c1	-0.41
CCOC(=O)C(=CNNC(=O)c1ccc(OC)cc1)C(=O)OCC	-0.5
CC1=C(C#N)C(c2ccccc2OC(C)C)C2=C(CC(c3ccc(Cl)cc3)CC2=O)N1 (stereo unspecified)	-0.31
COC(=O)c1ccc2c(c1)N(C)S(=O)(=O)/C(=C\Nc1ccc(OC)cc1)C2=O	0.35
Cc1cc(C)c(C#N)c(Nc2ccccc2C)n1	0.71
CCOc1cc([N+](=O)[O-])c(OCC)cc1N1CCOCC1	-0.81
Cc1cc(C)nc(SCC(=O)c2c(C)[nH]c3ccccc23)n1	2.9
COc1ccc(-c2nc(S(=O)(=O)c3ccccc3)c(N3CCCCC3)o2)cc1OC	1.5
CC(C)n1c(C(O)c2cccc3ccccc23)nc2ccccc21 (stereo unspecified)	0.93
COCCN1C(=O)c2oc3ccc(F)cc3c(=O)c2C1c1ccc(C(=O)OC)cc1 (stereo unspecified)	-1
COC(=O)c1sc(=S)sc1C(=O)OC	3.8*
Cc1ccnc(Nc2nc(-c3ccc(F)cc3)cs2)c1	2.1
Cc1ccc(C)c(NS(=O)(=O)c2cccc3cccnc23)c1	-0.09
N#C/C(=C\c1cc(C#Cc2ccccc2)cs1)C(=O)c1ccccc1	-0.04
COc1ccc(NC(=O)c2scc(S(=O)(=O)C(C)C)c2N)cc1	-0.51
c1ccc(-c2c(-c3ccccc3)n(Cc3ccco3)c3ncnc(NCCCn4ccnc4)c23)cc1	3.9*
Cc1cc(Br)ccc1NC(=O)C1Sc2nnc(C)n2NC1c1ccc(Cl)cc1 (stereo unspecified)	2.5
Clc1ccc(-c2noc(Cc3ccccc3)n2)cc1	-5.2
Nc1nc2c(c(=O)[nH]1)C(c1cccc(Br)c1)CC(=O)N2 (stereo unspecified)	0.8
CCCC(=O)N(c1ccc2oc(=O)sc2c1)S(=O)(=O)c1ccc(OC)cc1	-2.1
SMILES	Dicer processing
COc1ccccc1Oc1coc2cc(O)ccc2c1=O	0.15
Cc1ccc2c(c1)N(C(=O)NC1CCCCC1)C(C)(C)CC2C (stereo unspecified)	3.2*
O=C(Cn1nc(C(F)F)cc1C1CC1)N1CCCC1	3.1*
C=CCOc1ccc(C2/C(=C(\O)c3ccc(OCC)cc3)C(=O)C(=O)N2c2nnc(C)s2)cc1 (stereo unspecified)	1.6
CC(=O)Oc1cc2c(C(=O)NC3CCS(=O)(=O)C3)c(C)oc2c2ccccc12 (stereo unspecified)	-7.3
NC1=NC(c2ccc(O)c(O)c2)n2c(nc3ccccc32)N1 (stereo unspecified)	2.6
Cc1ccc2oc(=O)n(CCCOc3ccc(Br)cc3)c2c1	3.2*
COC(=O)CN1C(=O)Nc2ccc(Br)cc2C1c1ccccc1 (stereo unspecified)	1.3
Cc1ccc(-c2nc(-c3cc4ccccc4[nH]c3=O)no2)cc1	0.16
COc1ccc(/C=N/NS(=O)(=O)c2ccc(Cl)cc2)cc1OC	3.5*
CCOC(=O)CS(=O)c1sc(C(=O)OCC)c2c1C(=O)CCC2 (stereo unspecified)	-3.9
CC1=C(C(=O)OCCOC(C)C)C(c2cccc(O)c2)C2=C(CC(c3cccs3)CC2=O)N1 (stereo unspecified)	0.67
O=C(NC1CCSC1=O)c1ccc(-c2ccccc2)cc1 (stereo unspecified)	-1.8
O=C(Cc1ccccc1)N(c1ccc2oc(=O)sc2c1)S(=O)(=O)c1ccccc1	5.4*
Nc1cccc(/C=C/c2nc3ccc(N)cc3[nH]2)c1	3.7*
Cc1ccc(C2CC(C(F)(F)F)n3ncc(C(=O)NCC4CCCO4)c3N2)cc1 (stereo unspecified)	0.63
Cc1cc(C)nc(SCc2ccccc2)n1	-0.98
COC(=O)c1scc(C)c1NC(=S)OC	2
Oc1ccc2ccccc2c1N=Nc1ccccc1F	1.4
COCCCNC1=C(C#N)C(=O)NC(c2ccc(O)c(OC)c2)S1 (stereo unspecified)	1.3
O=C(NCCO)c1cc2ccccc2c(=O)s1	3.8*
O=C(Nc1ccccc1)c1ccc2ccccc2c1O	0.47
CCCOc1ccc(C2c3c(oc4ccc(C)cc4c3=O)C(=O)N2CCCN(C)C)cc1 (stereo unspecified)	-0.21
CCc1n(CC(O)COc2ccc(OC)cc2)c2ccccc2[n+]1C (stereo unspecified)	0.67
COc1cc(S(=O)(=O)n2cc(C)nc2-c2ccccc2)c(OC)cc1Cl	1.3
SMILES	Dicer processing
O=C1/C(=C\c2ccc(Cl)c(Cl)c2)SC(=S)N1c1ccc(F)c(F)c1	0.62
O=C(O)c1[nH]c2ccc([N+](=O)[O-])cc2c1-c1ccccc1	0.06
CCCN1C(=O)C2(/C(=C(/O)c3ccc(OCC)cc3)C(=O)C(=O)N2CCN(C)C)c2ccccc21 (stereo unspecified)	51
COc1ccc(CN2CCN(Cc3ccc4c(c3)OCO4)CC2)c2ccccc12	-0.76
O=c1[nH]c2ccsc2c(=O)n1CCO	3.2*
CN1C(=O)C(O)(CC(=O)c2ccc(C3CCCCC3)cc2)c2ccccc21 (stereo unspecified)	0.77
